Measurements reported in PubChem BioAssay (NCATS).
Results filed as inconclusive are left out. Unmarked numbers belong to inactive results. Active and inactive are the calls of the source. The call rests on the fitted dose curve; in most records, active means well fitted inhibition curve with a large enough effect; inconclusive means small, poorly fitted or top-dose-only effect; inactive means flat fitted curve, though single readings scatter.

What follows are compounds tested on ATS95 (assay: qHTS profiling for inhibitors of Plasmodium falciparum proliferation (AID 504749; further: nearly all actives have a fitted effect of over 60% in size;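 on activity, negative = inhibition: 0% = DMSO vehicle and full inhibition = artemisinin control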)). Details: P. falciparum in erythrocytes, SYBR Green DNA, 72 h; series mostly up to 28.7 µM; activity, negative = inhibition: at the top concentration.
Summary of the method: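 Fluorescence of SYBR Green-bound parasite DNA, read at 485/535 nm, served as the growth measure. Infected erythrocytes were cultured with compound 72 h; artemisinin (0.29 uM) and DMSO wells defined the normalization range.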
Potency means the concentration at half of the fitted maximal effect.

Row | SMILES | activity, negative = inhibition | Potency
1 | CCCCCCCCCCCCCCCC(=O)OC[C@H](O)[C@H]1OC[C@@H](O)[C@@H]1O | 2.41% | –
2 | CCCCC(=O)OCC(=O)[C@]1(O)Cc2c(O)c3c(c(O)c2[C@H](OC2CC(NC(=O)C(F)(F)F)C(O)C(C)O2)C1)C(=O)c1c(OC)cccc1C3=O (stereo not given in full) | – | 2000 nM (active)
3 | C[C@H]1OC(OC2C(O)[C@@H](O)C(OC3C(O)[C@@H](O)C(O)O[C@@H]3CO)O[C@@H]2CO)[C@H](O)C(O)C1N[C@H]1C=C(CO)[C@@H](O)[C@H](O)C1O (stereo not given in full) | 7.68% | –
4 | CCN(CC)CC(=O)Nc1c(C)cc(C)cc1C | -7.04% | –
5 | CC(=O)N[C@H]1[C@H](O[C@@H]2c3ccc(c(Cl)c3)Oc3cc4cc(c3O[C@@H]3O[C@H](CO)[C@@H](O)[C@H](O)C3C)Oc3ccc(cc3Cl)C[C@H]3NC(=O)[C@@H](N)c5ccc(O)c(c5)Oc5cc(O)cc(c5)[C@H](NC3=O)C(=O)N[C@H]4C(=O)N[C@H]3C(=O)N[C@@H]2C(=O)N[C@@H](C(=O)O)c2cc(O)cc(O[C@H]4O[C@H](CO)[C@@H](O)C(O)[C@@H]4O)c2-c2cc3ccc2O)O[C@H](CO)[C@@H](O)[C@@H]1O (stereo not given in full) | 1.95% [at 12.8 µM] | –
6 | NC(=O)c1ncn(C2OC(CO)C(O)C2O)c1N (stereo not given) | 8.17% | –
7 | C[C@H]1[C@@H](OC(=O)CCC(=O)O)OC2OC3(C)CC[C@H]4[C@H](C)CC[C@@H]1[C@@]24OO3 (stereo not given in full) | – | 5 nM (active)
8 | CC1(Cn2ccnn2)[C@H](C(=O)O)N2C(=O)C[C@H]2S1(=O)=O (stereo not given in full) | 6.25% | –
9 | CN(C)CC/C=C1\c2ccccc2COc2ccc(CC(=O)O)cc21 | 1.15% | –
10 | CCCC(=O)O[C@]1(C(=O)COC(C)=O)CC[C@H]2C3C[C@H](F)C4=CC(=O)C=CC4(C)[C@@]3(F)[C@@H](O)CC21C (stereo not given in full) | -22.2% | –
11 | OCCN1CC(O)C(O)C(O)C1CO (stereo not given) | 0.0197% | –
12 | COc1cc2c(cc1O)CCN[C@@]21CS[C@H]2c3c(OC(C)=O)c(C)c4c(c3C(COC1=O)N1C2C2c3c(cc(C)c(OC)c3O)CC([C@@H]1O)N2C)OCO4 (stereo not given in full) | – | 0.9 nM (active)
13 | CC(CCC(=O)O)C1CCC2C3C(=O)C[C@@H]4CC(=O)CC[C@@]4(C)C3CC(=O)[C@]12C (stereo not given in full) | -2.58% | –
14 | C[n+]1c2cc(N)ccc2cc2ccc(N)cc21 | – | 1120 nM (active)
15 | O=C(OC[C@@H]1O[C@@](O)(COC(=O)c2cccnc2)[C@H](OC(=O)c2cccnc2)[C@H]1OC(=O)c1cccnc1)c1cccnc1 | -0.113% | –
16 | O=[N+]([O-])O[C@H]1CO[C@H]2[C@@H]1OC[C@H]2O | 1.37% | –
17 | COc1cccc(OC)c1C(=O)NC1C(=O)N2C1SC(C)(C)C2C(=O)O (stereo not given) | -4.17% | –
18 | NC[C@@H]1O[C@H](OC2[C@@H](CO)O[C@@H](OC3[C@H](O)[C@H](N)C[C@H](N)[C@H]3OC3O[C@H](CO)[C@@H](O)[C@H](O)[C@@H]3N)[C@H]2O)C(N)[C@H](O)[C@@H]1O (stereo not given in full) | 12% | –
19 | Cc1ccc(S(=O)(=O)NC(=O)NC(C)Cc2ccccc2)cc1 (stereo not given) | 6.44% | –
20 | OCCOC[C@H]1O[C@H](OCCO)[C@H](OCCO)[C@@H](OCCO)[C@@H]1OCCO (tested in a mixture with another compound) | 4.48% | –

Row | SMILES | activity, negative = inhibition | Potency
21 | C[S+](C)CC[C@H](N)C(=O)O | -2.76% | –
22 | CC[C@@H]1/C=C(\C)C[C@H](C)C[C@H](OC)[C@H]2O[C@@](O)(C(=O)C(=O)N3CCCC[C@H]3C(=O)O[C@H](/C(C)=C/[C@@H]3CC[C@H](Cl)[C@H](OC)C3)[C@H](C)[C@@H](O)CC1=O)[C@H](C)C[C@@H]2OC | -1.55% | –
23 | NC(=O)C1CC2(NC(=O)NC2=O)c2cc(F)ccc2O1 (stereo not given) | 1.91% | –
24 | CN1[C@@H]2CC[C@@H]1CC(OC(=O)[C@H](CO)c1ccccc1)C2 (stereo not given in full) | -55.8% | –
25 | CC[C@@]1(O)C[C@H](O[C@H]2C[C@@H](N(C)C)[C@@H](O[C@H]3C[C@@H](O)[C@@H](O[C@H]4CCC(=O)[C@@H](C)O4)[C@@H](C)O3)[C@@H](C)O2)c2c(cc3c(c2O)C(=O)c2c(O)cccc2C3=O)[C@H]1C(=O)OC | – | 316 nM (active)
26 | CCCCCCCCCCCC(=O)OCC(O)C1OCC(O)C1O (stereo not given) | 5.59% | –
27 | C/C1=C2/[N-]C(C(CC(N)=O)[C@@]2(C)CCC(=O)NCC(C)OP(=O)([O-])O[C@H]2[C@@H](O)[C@@H](n3cnc4cc(C)c(C)cc43)O[C@@H]2CO)[C@]2(C)N=C(/C(C)=C3N=C(/C=C4N=C1C(CCC(N)=O)C\4(C)C)[C@@H](CCC(N)=O)[C@]\3(C)CC(N)=O)[C@@H](CCC(N)=O)[C@]2(C)CC(N)=O.CC(=O)O.[Co] (stereo not given in full) | -14.5% | –
28 | CC1(C)OC[C@@H]2O[C@@]3(C(=O)O)OC(C)(C)O[C@@H]3[C@@H]2O1 | 8.22% | –
29 | Cc1ccccc1N1C(=O)c2cc(N)ccc2N/C1=C\F | -13.8% | –
30 | CCC(C(=O)O)C1OC(C(C)C(O)C(C)C(=O)C(CC)C2OC3(C=CC(O)C4(CCC(C)(C5CCC(O)(CC)C(C)O5)O4)O3)C(C)CC2C)C(C)CC1C (stereo not given) | – | 178 nM (active)
31 | O=C1C(I)=CC(=C(c2cc(I)c(O)c(I)c2)c2ccccc2C(=O)O)C=C1I | -15.1% | –
32 | NC(=O)NC(CCC(=O)O)C(=O)O (stereo not given) | -2.28% | –
33 | COC1CC2CCC(C)[C@](O)(O2)C(=O)C(=O)N2CCCCC2C(=O)OC(C(C)CC2CCC(O)C(OC)C2)CC(=O)C(C)/C=C(/C)C(O)C(OC)C(=O)C(C)CC(C)C=CC=C/C=C\1C (stereo not given in full) | – | 3550 nM (active)
34 | CC(=O)OCC(=O)[C@@]1(O)CCC2C3C[C@H](C)C4=CC(=O)C=CC4(C)C3C(O)CC21C (stereo not given in full) | 1.53% | –
35 | CN[C@H](C)CCC=C(C)C | – | 355 nM (active)
36 | CC1(C)C2CC[C@]1(C)[C@@H](O)C2 | 0.197% | –
37 | OCC1O[C@H](Oc2ccc(O)cc2)C(O)C(O)C1O (stereo not given in full) | 7.32% | –
38 | Nc1nc(F)nc2c1ncn2[C@@H]1O[C@H](CO)[C@@H](O)[C@H]1O | 0.221% | –
39 | CC1OC(OC2CCC3(C)C(CCC4C3CC(O)C3(C)C(C5=CC(=O)OC5)CCC43O)C2)CC(O)C1OC1CC(O)C(OC2CC(O)C(OC3OC(CO)C(O)C(O)C3O)C(C)O2)C(C)O1 (stereo not given) | -4.38% | –
40 | CC1OC(OCC2OC(Oc3c(-c4ccc(OCCO)c(OCCO)c4)oc4cc(OCCO)cc(O)c4c3=O)C(O)C(O)C2O)[C@@H](O)C(O)C1O (stereo not given in full) | -2.11% | –
